# High-throughput results: PubChem BioAssay, several laboratories
# DNA FID counter: counter-screen for HCV NS3 helicase inhibitors: DNA intercalator displacement. DNA fluorescent intercalator displacement, fluorescence. inhibition, % at 7.9 µM. hit rate 0.17% among 290,000; in the data active = inhibition above about 37%;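 also: 0% = vehicle and 100% = reference compound; higher means more ethidium bromide displaced from hairpin DNA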
# PREPL inh: inhibits the human prolyl oligopeptidase-like enzyme | hit rate 0.68% among 320,000 | inhibition, % at 5.96 µM | recombinant PREPL, fluorescence polarization activity-based probe | Q4J6C6; in the data active = inhibition above about 43%;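 also: 0% = enzyme with DMSO and 100% = wells lacking enzyme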
# RAD52 inh: inhibitors of human RAD52 DNA annealing. hit rate 0.46% among 360,000. recombinant RAD52 DNA annealing, FRET fluorescence. inhibition, % at 18.7 µM. AID 651710;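 active = every replicate showing at least 50% inhibition; inconclusive = mean inhibition at least 50% but not in every replicate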
# Target sequence (P43351 whole entry, looked up): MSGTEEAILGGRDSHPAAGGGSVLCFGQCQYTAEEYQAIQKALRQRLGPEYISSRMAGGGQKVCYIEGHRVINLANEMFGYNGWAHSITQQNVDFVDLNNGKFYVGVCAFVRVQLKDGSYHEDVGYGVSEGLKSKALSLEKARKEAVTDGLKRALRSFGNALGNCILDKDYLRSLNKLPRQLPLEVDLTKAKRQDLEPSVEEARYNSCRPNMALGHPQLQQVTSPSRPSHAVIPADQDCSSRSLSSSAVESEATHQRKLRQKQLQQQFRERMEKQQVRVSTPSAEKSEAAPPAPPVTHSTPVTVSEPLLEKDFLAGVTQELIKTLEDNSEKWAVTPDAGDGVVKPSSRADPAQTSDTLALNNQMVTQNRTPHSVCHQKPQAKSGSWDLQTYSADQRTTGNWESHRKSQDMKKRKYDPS
# UBC13 polyUb: blocks human UBC13 polyubiquitin chain formation; hit rate 0.47% among 330,000; P61088; TR-FRET; AID 485273; inhibition, % at 20 µM; in the data active = inhibition above about 45%, passing the limit was not always enough; inconclusive = no clear call, values can overlap the other calls
# Target sequence (P61088 whole entry, looked up): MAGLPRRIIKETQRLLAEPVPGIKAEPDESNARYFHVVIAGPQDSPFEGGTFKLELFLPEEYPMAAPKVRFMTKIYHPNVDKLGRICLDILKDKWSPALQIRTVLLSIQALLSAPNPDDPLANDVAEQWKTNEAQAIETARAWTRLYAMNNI
# beta cell repl: inducers of beta-cell replication in MIN6 cells | MIN6 cells proliferation, ATPlite luminescence, 48 h; cells starved in 0.2% serum; 100% = growth in 10% serum | proliferation, % at 10 µM | hit rate 0.29% among 330,000 | AID 2380;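 active = compounds whose signal lies at least 3.5 SD above the mean of all wells on their plate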;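 also: 0% = DMSO-treated cells in low-serum medium and 100% = 10% serum control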
# RAD54 inh: inhibitors of human RAD54 branch migration; Q92698; RAD54 Holliday junction branch migration, FAM/BHQ fluorescence; inhibition, % at 10.4 µM; hit rate 0.14% among 360,000;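 active = mean normalized replicate activity at least 40 and at least half of replicates scoring 40 or more; inconclusive = only one of the two criteria met; inactive = mean below 40 and under half of replicates reaching 40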;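 also: 0% = median of neutral control wells and 100% = median of positive control wells; inhibitors cause a drop in the FAM fluorescence signal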
# Casp3 counter: caspase-3 inhibition (UBC13 counter-screen); shares compounds with UBC13 polyUb; Recombinant caspase-3, Caspase-Glo 3/7 luminescence, 60 min; inhibition, % at 20 µM; hit rate 4% among 1,400; AID 488856;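 active = mean inhibition across replicates above about 26%, limit read from the data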;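 also: plate controls were DMSO with caspase-3 for no effect and DMSO wells lacking enzyme for full effect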
# UBC13 conf: confirmation of human UBC13 polyubiquitin inhibitors. shares compounds with UBC13 polyUb. UBC13 polyubiquitination, TR-FRET, biochemical. inhibition, % at 10 µM. hit rate 68% among 1,400. AID 488859; in the data active = inhibition above about 45%; inconclusive = no clear call, values can overlap the other calls
# Starred values were filed as active, the others as inactive; i = inactive; u = inconclusive; x = no result shown. Sampled rows, rich in hits. Any-hit rate of the full collection: about 1.3%.
SMILES,DNA FID counter,PREPL inh,RAD52 inh,UBC13 polyUb,beta cell repl,RAD54 inh,Casp3 counter,UBC13 conf
O=C(Nc1cccc2nsnc12)c1ccc(-c2cccc(Cl)c2)o1,-23.5,-6.5,x,48.9*,-5.9,-10.9,31.5*,7.9
CCCC[C@H](CN[C@@H](CNC)[C@H](C)CC)NCCC12CCC(CC1)C2,32.3,28.3,4.3,47.9*,-7.8,7.2,-3.3,30.5
CO[C@@H]1CN(C)C(=O)c2cc(NC(=O)NC(C)C)ccc2OC[C@H](C)N(Cc2cncnc2)C[C@@H]1C,x,x,x,x,x,3.4,x,x
COc1ccc2c3c(n(C)c2c1)[C@@H](CO)N(CC1CCOCC1)CC31CN(CC2CCOCC2)C1,x,x,-6.4,x,x,x,x,x
O=C(COC(=O)c1cc(=O)[nH]c(=O)[nH]1)Nc1cccc(Cl)c1,x,8.7,-8.7,66.3*,0.7,15.8,3.3,51.2*
CCOc1nc(-c2ccc(Cl)cc2)nc2ccccc12,-1.3,-8.0,x,-15.1,4.0,x,x,x
COc1ccc(NC(=O)N(C)C[C@@H]2Oc3ccc(NC(=O)CCN4CCOCC4)cc3C(=O)N([C@H](C)CO)C[C@H]2C)cc1,x,x,-1.1,x,x,-5.6,x,x
Cc1cccc(C)c1OCc1nnc(SCC(=O)NCCc2ccccc2)o1,-37.7,0.8,x,91.5*,-2.0,3.0,-5.3,2.7
Cc1ccc(C(C(=O)NCC2CCCO2)N(C(=O)c2snc(C(N)=O)c2N)c2ccc(F)cc2)o1 (stereo not given),-43.0,0.8,-14.4,46.3*,-1.0,-4.6,-4.6,38.9
CCN1CCN(S(=O)(=O)c2ccc(Cl)c(C(=O)N(C)Cc3cccs3)c2)CC1,x,12.2,14.7,48.8*,2.6,2.5,-3.0,54.6*
COc1ccccc1NC(=O)c1c(N=Cc2c(O)ccc3ccccc23)cnn1C,-8.2,26.8,-30.5,57.6*,-3.3,x,0.1,66.1*
COc1ccc(CNC(=O)CC23CC4CC(CC(C4)C2)C3)cc1OC,-34.0,-3.9,-6.7,4.5,0.9,2.8,x,x
COc1ccc(CN2C(=O)c3cccc4cccc2c34)cc1F,-24.0,8.8,-16.7,64.4*,0.4,1.0,0.5,62.4*
CC(C)(C)c1ccc(C(=O)N/N=C/c2ccccn2)cc1,-22.2,6.5,-25.5,64.9*,-1.3,-8.1,4.6,87.3*
C[C@@H](NC(=O)C[C@@H]1CC[C@H](NC(=O)Nc2ccc3c(c2)OCO3)[C@@H](CO)O1)c1ccccc1,x,x,-6.2,x,x,0.3,x,x
CO[C@H]1CN(C)C(=O)c2cc(NC(=O)Nc3cc(F)ccc3F)ccc2OC[C@@H](C)N(C(=O)c2cnccn2)C[C@@H]1C,x,x,-2.6,x,x,1.8,x,x
O=C(C[C@H]1CC[C@H](NC(=O)Nc2ccccc2F)[C@@H](CO)O1)NCc1ccc(F)cc1,x,x,-2.9,x,x,x,x,x
O=C(C[C@H]1CC[C@H]2[C@@H](COC[C@H](O)CN2S(=O)(=O)c2ccccc2)O1)NCCN1CCCCC1,x,x,-10.4,x,x,-15.2,x,x
CC(=O)Nc1ccc2c(c1)C(=O)N(c1cccc(C)c1)C2=O,-2.6,-5.6,-15.8,45.7*,-2.8,x,2.0,40.5
Cc1cc2ccccc2cc1C(=O)c1ccccc1,x,x,-6.1,x,x,-2.7,x,x
O=C(CSc1nc2ccsc2c(=O)n1Cc1ccc(C(=O)O)cc1)NCC1CCCO1 (stereo not given),-14.1,4.4,-12.2,69.1*,0.0,2.2,-4.1,76.6*
NS(=O)(=O)c1ccc(NC(=O)c2ccc3c(c2)OCO3)cc1,-0.8,4.3,-18.3,6.8,-2.4,18.4,x,x
CC(=O)N(C)C[C@H]1Oc2cc(-c3ccccc3F)ccc2S(=O)(=O)N([C@@H](C)CO)C[C@@H]1C,x,x,7.9,x,x,-1.7,x,x
COc1ccc(Cc2c3cc(OC)c(OC)cc3cc[n+]2C)cc1OC,x,-0.1,x,-12.2,-0.4,-11.8,x,x
COC(=O)c1c(NC(=O)c2nc3ccccc3s2)sc2c1CC(C)(C)NC2(C)C,-4.6,-15.1,-14.7,97.1*,-6.1,9.0,-3.1,87.0*
SMILES,DNA FID counter,PREPL inh,RAD52 inh,UBC13 polyUb,beta cell repl,RAD54 inh,Casp3 counter,UBC13 conf
CC1CCN(CCNC(=O)c2ccc3c(=O)n(Cc4ccc(Cl)cc4)c(=S)[nH]c3c2)CC1,14.7,-26.9,x,45.3*,-3.9,2.3,-3.3,60.9*
CC[C@H](C)[C@@H](CN[C@H](C)CNC)NCCC(c1ccccc1)c1ccccc1,27.9,9.8,24.8,54.8*,-9.1,11.4,-4.0,37.1
CC(C)(C)Nc1nc(Cl)nc(NCc2ccccc2)n1,-25.2,-5.0,-25.1,16.2,-1.9,7.0,x,x
COc1cccc(-c2sc3ccc(OC)cc3c2-c2ccc(OCCN(C)C)cc2)c1,x,27.4,-33.8,84.2*,-6.2,2.8,-0.5,90.1*
COc1ccc(S(=O)(=O)N(C)C[C@H]2OCCCC[C@@H](C)Oc3ccc(NC(=O)CCC(F)(F)F)cc3C(=O)N([C@H](C)CO)C[C@H]2C)cc1,x,x,-19.4,x,x,-11.8,x,x
C/C(=N/NC(=O)c1ccc(C(C)(C)C)cc1)c1ccccn1,x,7.1,-26.5,50.7*,-4.3,-3.2,61.2*,100.8*
C#CCOCCOCCOCCNc1nc(N2CCN(C(=O)[C@H](Cc3cc4ccccc4[nH]3)n3cc(C(N)CC(C)C)nn3)CC2)nc(N2CCN(C(=O)[C@H](CCC(=O)O)n3cc(C(N)[C@H](C)CC)nn3)CC2)n1 (stereo not given in full),23.8,22.2,x,-4.8,-2.6,4.9,x,x
Cc1ccc(C(=O)Nc2ccc(Cl)cn2)cc1S(=O)(=O)N1CCOCC1,-9.4,1.0,x,1.4,-2.7,-0.8,x,x
CS(=O)(=O)N1[C@@H]2Cn3c(ccc(-c4ccc(F)cc4)c3=O)[C@H]1[C@@H](C(=O)N1CCOCC1)[C@@H]2CO,x,x,15.5,x,x,9.1,x,x
COc1ccc(C(=O)Nc2ccc3oc(-c4cccc(F)c4)nc3c2)cc1OC,x,-3.6,-12.4,54.1*,-0.8,-7.4,3.1,35.0
CSCCC(NC(=O)c1ccccc1Cl)C(=O)NNC(=O)c1csc(N2CCOCC2)n1 (stereo not given),x,0.3,-9.8,50.2*,4.5,4.4,-1.5,57.0*
COc1ccccc1NC(=O)CNC(=O)CC12CC3CC(CC(C3)C1)C2,x,1.3,-15.6,80.1*,2.0,-7.3,3.4,78.8*
CCC(=O)NC[C@@H]1N[C@@H](CO)[C@H]1c1ccc(-c2cccc(C#N)c2)cc1,x,x,-140.2,x,x,3.3,x,x
COc1cccc(/C=N/NC(=O)c2c(-c3ccccc3)noc2C)c1OC,-28.9,4.3,-12.9,10.3,1.9,-10.0,x,x
CCc1ccc(C(=O)Nn2c(C)nc3ccccc3c2=O)cc1,-0.1,0.1,-2.5,60.3*,2.2,1.1,-2.4,63.6*
CCCC#Cc1ccc([C@H]2[C@@H](CO)N(C(C)=O)[C@H]2CNC(=O)C2CCCC2)cc1,x,x,-71.2,x,x,x,x,x
COc1ccc(CN(C)C[C@H]2OCCCC[C@@H](C)Oc3ccc(NS(=O)(=O)c4ccc(F)cc4)cc3C(=O)N([C@@H](C)CO)C[C@@H]2C)cc1,x,x,45.9,x,x,8.6,x,x
O=C(Nc1ccncc1)C1CCN(S(=O)(=O)c2cccc(C(F)(F)F)c2)CC1,x,13.6,33.8,54.2*,-0.8,6.0,0.7,32.1
